About 83,000 compounds went through this panel and 20% of them were active in at least one assay; those are over-represented in the sample as a whole.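 Cells were grown in 96-well plates and exposed to the test compound at a single concentration for 48 hours; results are reported as percent growth, with values below 10 considered active.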 Unmarked numbers belong to inactive results. The source made the active and inactive calls.
Assays:
Test in all cases: NCI-60 one-dose screen, 48 h (100 = growth as untreated, 0 = no growth, -100 = all killed)
Settings in all cases: 10 µM unless noted
HT29 colon = test system: HT29 colon
SNB-75 CNS = test system: SNB-75 CNS
SNB-19 CNS = test system: SNB-19 CNS
U251 CNS = test system: U251 CNS
PC-3 prostate = test system: PC-3 prostate
SK-MEL-5 melanoma = test system: SK-MEL-5 melanoma
UACC-62 melanoma = test system: UACC-62 melanoma
LOX IMVI melanoma = test system: LOX IMVI melanoma
SK-MEL-28 melanoma = test system: SK-MEL-28 melanoma
SK-MEL-2 melanoma = test system: SK-MEL-2 melanoma

SMILES | growth (HT29 colon) | growth (SNB-75 CNS) | growth (SNB-19 CNS) | growth (U251 CNS) | growth (PC-3 prostate) | growth (SK-MEL-5 melanoma) | growth (UACC-62 melanoma) | growth (LOX IMVI melanoma) | growth (SK-MEL-28 melanoma) | growth (SK-MEL-2 melanoma)
OC1CCc2c(-c3ccc4ncnc(N5CCc6cc(F)c(Cl)cc65)c4c3)cncc21 (centres undefined) | 65.6% | 31.7% | 57.2% | 69.6% | 41.3% | 54% | 43.5% | 54% | 73.6% | 46.7%
COc1ccc(-c2nn3c(-c4ccccc4F)nnc3s2)cc1 | 39.3% | 66.3% | 73.2% | 55.7% | 83.1% | 64.4% | 51.1% | 60.3% | 59.4% | 30.5%
Oc1c(Cl)cc(Cl)c2ccc(CN3CCCCC3)nc12 | 48.3% | 83.3% | 44.1% | 30.6% | 56.8% | 33.1% | 4.28% (active) | 31.7% | 28.7% | 84.1%
Cc1c(Nc2nnc(SCC(=O)Nc3sc4c(c3C#N)CCCC4)s2)c(=O)n(-c2ccccc2)n1C | 117% | 127% | 100% | 102% | 101% | 102% | 92.9% | 88.7% | 107% | 106%
Clc1ccc2oc3c(OCCCn4ccnc4)c4ccccc4nc3c2c1 | 36.7% | 68.5% | 73.5% | 61.6% | 68.9% | 92.8% | 83.1% | 42.8% | 89.8% | 112%
CN1CCN(Cc2ccc(NC(=O)c3cncc(C#Cc4cnc5[nH]ncc5c4)c3)cc2C(F)(F)F)CC1 | 22.7% | 64% | 59.3% | 31.3% | 42.3% | 43.4% | 1.56% (active) | 2.34% (active) | 1.4% (active) | -49.6% (active)
CN1CCN(Cc2ccc(NC(=O)c3cncc(C#Cc4cnc5ccc(N6CCSCC6)nn45)c3)cc2C(F)(F)F)CC1 | -50.1% (active) | -67.4% (active) | -12.6% (active) | -91.6% (active) | 1.39% (active) | 7.81% (active) | -30.5% (active) | -89.8% (active) | -48.1% (active) | -89.1% (active)
O=c1[nH]c2ccccc2cc1CSc1ccccc1Nc1nccc(-c2ccc(C(F)(F)F)cc2)n1 | 56.1% | 66.4% | 59.6% | 47.5% | 56.6% | 96.2% | 70.4% | 19.8% | 84.9% | 89.8%
COc1cc2cc(Oc3ccc(NC(=O)c4cccc(C(F)(F)F)c4)cc3)c(C)nc2cc1OCCN1CCCCC1 | -50.7% (active) | 90.8% | 90.2% | -63.8% (active) | 33.1% | 38.7% | -65.8% (active) | -93.6% (active) | -88.5% (active) | 74%
Cn1cc(-c2cc(N)n3nc(-c4cn(C)c5ccc(F)cc45)cc3n2)c2cc(F)ccc21 | -72.8% (active) | 109% | 50.1% | -62.4% (active) | 63.4% | 104% | 62.5% | -61.9% (active) | 92.4% | 
C#C[C@]1(O)CC[C@H]2[C@@H]3CC=C4c5sc(-c6ccc(F)cn6)nc5CC[C@]4(C)[C@H]3CC[C@@]21C | 38.3% | -13.2% (active) | 31.5% | 15.7% | 24.2% | 33.4% | 0.399% (active) | -63.9% (active) | -28.5% (active) | -28.4% (active)
Cc1ccc(C(=O)Nc2cccc(C(F)(F)F)c2)cc1Nc1nc(-c2cnccn2)nc2c1cnn2C | 32.9% | 77.4% | 86% | 82.1% | 90.1% | 57.6% | 17.9% | 62.3% | 15.6% | -4.36% (active)
CCCC(=O)NC(c1cccnc1)c1cc(C)c2cccnc2c1O (centres undefined) | 21.5% | 77.5% | 61.4% | 41.3% | 56.9% | 48.7% | 28.4% | 40.2% | 42.5% | 101%
CC(C)(O)c1cncc(-c2ccc3ncnc(N4CCc5cc(F)c(Cl)cc54)c3c2)c1 | 20.8% | -20% (active) | 25.2% | 42.6% | 18.7% | 13.4% | 5.48% (active) | 12.2% | 24.8% | -1.1% (active)
COc1ccc(-c2nc3ccc(-c4nnc(SCC(=O)Nc5ccc(C(=O)/C=C/c6ccccc6)cc5)o4)cc3[nH]2)cc1OC | 103% | 90.3% | 107% | 93.2% | 101% | 95.5% | 95% | -11.8% (active) | 105% | 108%
Cn1cc(-c2cc(N)n3nc(-c4cn(C)c5ccc(Br)cc45)cc3n2)c2cc(Br)ccc21 | 4.96% (active) | 82.2% | 104% | -37.9% (active) | 71.9% | 108% | 92.1% | 6.31% (active) | 97.2% | 120%
CNC(=O)c1cc(-c2ccc(NC(=O)Nc3ccc(N4CCOCC4)c(C(F)(F)F)c3)cc2)nc2cccnc12 | 54.9% | 67.6% | 58.8% | 43.7% | 52.1% | 67.2% | 64.3% | 31.1% | 64.5% | 67.8%
Clc1ccc2c(NCCCn3ccnc3)c3oc4ccccc4c3nc2c1 | 19.4% | 47.8% | 57.1% | 19.6% | 47.9% | 76% | 66.1% | 14.4% | 68.2% | 84.9%
N[C@@H](Cc1cn(-c2ccnc3ccccc23)nn1)C(=O)O | 102% | 98.5% | 88.7% | 101% | 96.2% | 103% | 95.4% | 102% | 97% | 124%
CN(C)CCCNc1c2ccc(Cl)cc2nc2c1oc1ccc(Cl)cc12 | -45.6% (active) | 45.2% | 38.2% | -50.9% (active) | -24.1% (active) | 77.1% | 12.6% | -93.7% (active) | 72.5% | 127%
NS(=O)(=O)c1ccc(Nc2nc(SCC(=O)c3ccc(Cl)cc3)nc3ccccc23)cc1 | 105% | 75.3% | 97.8% | 95.2% | 89.9% | 95.3% | 79.4% | 99.5% | 100% | 100%
Cc1nc(-c2cc3ccccc3oc2=O)ccc1C(=O)/C=C/c1ccc(Cl)c(Cl)c1 | 114% | 95.2% | 98.5% | 99.4% | 101% | 105% | 100% | 86.9% | 106% | 134%
Cc1ccc(-c2nc(C(Cl)Cl)nc3cc(-c4ccccc4)nn23)cc1 | -43.7% (active) | -3.07% (active) | 14.8% | -58.6% (active) | 26.8% | 67.3% | 55.7% | 43.6% | 1.35% (active) | 88.8%
N=C1CC(=O)NN1C(=O)CSc1nc2sc3c(c2c(=O)n1-c1ccc(Cl)cc1)CCCC3 | 126% | 73.7% | 92.9% | 101% | 95.6% | 103% | 93.9% | 97.1% | 108% | 128%
Nc1c(C(=O)Nc2ccc(Cl)cc2)sc2nc(-c3cnccn3)cc(-c3cccs3)c12 | -10.3% (active) | 14.2% | 49.1% | 17.9% | 54.3% | 76.5% | 69.5% | -16.8% (active) | 64.8% | 85.4%
NC(=O)c1cc(-c2ccc3ncnc(N4CCc5cc(F)c(Cl)cc54)c3c2)cnc1N | 21% | -25% (active) | 39.5% | 40.8% | 25% | 52.1% | 26% | 24% | 28.8% | -51.5% (active)
COc1cc(-c2nc3ccc(-c4nnc(SCC(=O)Nc5ccc(C(=O)/C=C/c6ccc(Cl)cc6)cc5)o4)cc3[nH]2)cc(OC)c1OC | 102% | 85.3% | 93.4% | 77.6% | 95.1% | 91.4% | 84% | -31.6% (active) | 102% | 100%

From PubChem BioAssay (NCI)
